High-throughput results as filed in PubChem BioAssay.
ARNT TACC3 PPI: disruptors of human ARNT/TACC3 interaction | AlphaScreen His-ARNT PAS-B/GST-TACC3 binding, luminescence; TACC3 fragment carries E629A point mutation | inhibition, % at 9.99 µM | AID 623870 | 390,000 compounds, 0.66% hits | Q9Y6A5;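 active means mean inhibition of replicates at least 50% and at least half of replicates each reaching 50%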;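 further: 0% = complete ARNT plus TACC3 wells and 100% = ARNT alone without TACC3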
iPSC survival up: increases survival of single human iPS cells; hiPSC single-cell survival, ATPlite luminescence; 100% = ROCK inhibitor wells, 0% = DMSO; survival enhancement, % at 20 µM; 360,000 compounds, 0.044% hits; in the data active means survival enhancement above about 18%;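 further: cells exposed to compounds for 16 hours before the ATP read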
CendR NRP1 mod: alters CendR peptide binding to human NRP-1; O14786; FAM-RPARPAR peptide binding to NRP-1, fluorescence polarization; inhibition, % at 25 µM; 360,000 compounds, 0.85% hits;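 active means inhibition or corrected inhibition above about 18%, plus a signal ratio from 0.5 to 1.5, limit read from the data, passing the limit was not always enough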
ABCB6 inh MLPCN: human ABCB6 transporter inhibition; fluorescence ratio to DMSO, % at 10 µM; 360,000 compounds, 0.19% hits; K562-ABCB6 porphyrin accumulation, flow cytometry, 1 h; stronger effect = lower value;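 active means fluorescence ratio to DMSO below 75%, the collection mean minus 3 SD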;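 further: signal is porphyrin accumulated inside mitochondria; 100% equals median channel fluorescence of DMSO control wells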
GSIS activator: GLuc luminescence reporter in INS-1E cells, primary screen for activators of glucose-dependent secretion of insulin; INS-1E GLuc reporter insulin secretion, 2-3 h; activation, % at 16.6 µM; 370,000 compounds, 0.61% hits; AID 743287;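 active means lowest replicate activation of at least 40%, so every replicate reaches that level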;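 further: 0% = median of neutral control wells and 100% = median of IBMX positive control wells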
ABCB6 blocker 1: human ABCB6 transporter inhibition; shares compounds with ABCB6 inh MLPCN; ratio response (% of DMSO), % at 10 µM; K562-ABCB6 porphyrin accumulation, flow cytometry, 1 h; stronger effect = lower value; 700 tested, under 10 active; AID 602430;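 active means repeat-averaged ratio response below 75% of DMSO, the collection mean minus 3 SD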;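 further: median porphyrin fluorescence at 575 nm with 488 nm excitation from mitochondria; lower ratio means less porphyrin signal so ABCB6 inhibition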
AlphaScreen ctr: counter-screen for ARNT/TACC3 inhibitors: AlphaScreen artifacts. shares compounds with ARNT TACC3 PPI. 1,200 compounds, 50% hits. His-ARNT PASB-GST AlphaScreen artifact counter-screen, luminescence. AC50, µM (doses to about 68 µM), without a hit: at the top dose activity change, negative = signal decrease. AID 651705;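 active means every separate test run was called active for a drop in luminescence, with AC50 within twice the top valid dose, actives reach about 71 µM in these data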
* = called active by the depositor; . = not tested or not shown. Hits are enriched below; roughly 1.8% of the tested compounds scored in any of these assays.

SMILES	ARNT TACC3 PPI	iPSC survival up	CendR NRP1 mod	ABCB6 inh MLPCN	GSIS activator	ABCB6 blocker 1	others
O=C(CCN1C(=O)C2C3CC(C(Br)C3Br)C2C1=O)OCC(=O)c1ccccc1 (stereo not given)	-6	0	0	71*	-10	99
C[C@@H]1CCCCO[C@@H](CN(C)C(=O)Nc2cccc3ccccc23)[C@H](C)CN([C@@H](C)CO)C(=O)c2cc(NS(=O)(=O)c3cn(C)cn3)ccc2O1	55*	.	.	.	-5	.	AlphaScreen ctr=10µM*
COC(=O)[C@H]1[C@H](CO)[C@H]2Cn3c(ccc(-c4ccccc4)c3=O)[C@H]2N1S(C)(=O)=O	5	.	.	.	0	.
Cc1nc2c(C(=O)N3CCN(C)CC3)cnn2c(C)c1Cc1ccc(Cl)cc1	2	6	-12	99	.	100
COc1ccc(NC(=O)C2Cc3c(-c4cccc(C(N)=O)c4)ccnc3O2)cc1OC (stereo not given)	.	1	-2	96	.	98
CO[C@@H]1CN(C)C(=O)c2ccc(NC(=O)c3ccccn3)cc2OC[C@@H](C)N(C(=O)C2CC2)C[C@H]1C	57*	.	.	.	.	.	AlphaScreen ctr=32µM*
CCO[C@@H]1OC(C(=O)NCc2ccccc2)=C[C@H](c2ccccc2)[C@H]1CCCO	3	13	8	94	-11	.
CC(=O)Nc1ccc2nc3ccccc3nc2c1	32*	0	-3	98	.	.	AlphaScreen ctr=-14%
COC(=O)c1ccc(CNC(=O)COc2ccccc2Br)o1	-15	1	-6	32*	1	97
CO[C@H](CN(C)C(=O)Nc1ccc(C(F)(F)F)cc1)[C@@H](C)CN(Cc1ccccc1Cl)[C@H](C)CO	0	.	.	.	-6	.
N#Cc1cccc(NC(=O)N2CCC(c3nc4c(nnn4Cc4cccc(Cl)c4)c(=O)[nH]3)CC2)c1	1	0	3	90	.	98
CCCS(=O)(=O)NC(=O)C1(C)CCN(C(=O)c2ccc(C(F)(F)F)cc2)C1 (stereo not given)	.	3	-2	70*	.	101
C[C@@H]1CN([C@H](C)CO)C(=O)Cc2cc(NC(=O)CCN3CCOCC3)ccc2O[C@@H]1CN(C)C(=O)Nc1ccccc1	.	.	.	.	38	.
CO[C@@H]1CN(C)C(=O)c2cc(NC(=O)C3CC3)ccc2OC[C@@H](C)N(C(=O)c2cccnc2)C[C@@H]1C	11	.	.	.	-1	.
COc1ccc(Cl)cc1Cn1c(C)c(C(=O)NCc2ccccc2C(F)(F)F)sc1=O	.	1	-19	100	-10	.
O=C(c1ccc(COc2ccc(Br)cc2)o1)N1N=C(C(F)F)CC1(O)C(F)F (stereo not given)	-5	2	-9	94	.	100
COc1ccc(NC(=O)C2(C)Cc3c(-c4ccc(C(N)=O)cc4)ccnc3O2)cn1 (stereo not given)	.	3	7	97	12	99
O=C(C1CCCCC1)N1CCC(c2nc3c(nnn3Cc3c(F)cccc3Cl)c(=O)[nH]2)CC1	-6	-2	1	104	.	101
COC(=O)C(NC(=O)CCc1nnc2ccc(N3CCCCC3)nn12)C(C)C (stereo not given)	0	1	-3	100	16	100
C[C@@H]1CN([C@H](C)CO)C(=O)c2cc(NC(=O)Nc3cccc4ccccc34)ccc2O[C@@H](C)CCCCO[C@H]1CN(C)Cc1ccccc1	10	.	.	.	-39	.
CCCNC(=O)Nc1ccc2c(c1)C(=O)N(C)[C@@H]1CC[C@@H](CC(=O)O)O[C@H]1CO2	-29	.	.	.	-3	.
CC=Cc1ccc2n(c1=O)C[C@H]1[C@H](CO)[C@@H](C(=O)NCC(F)(F)F)N(CCC)[C@@H]21 (mixture of isomers)	-1	.	.	.	9	.
Cc1ncc(S(=O)(=O)c2ccccc2)c(-c2ccccc2)n1	0	-2	8	99	.	.
Cc1sc2ncnc(N/N=C/c3ccccc3O)c2c1C	54*	-1	-43	100	-26	.	AlphaScreen ctr=41µM*
CC(C)(C)c1cc(CCC(=O)NCCc2ccccn2)cc(C(C)(C)C)c1O	10	0	12	95	-38	.
